From PubChem BioAssay (NCATS)
Calls of active or inactive are those of the source. Where a call stands in place of a potency, no number is given. The call rests on the fitted dose curve; in most records, active means well fitted cell-killing curve with a large enough effect; inconclusive means small, poorly fitted or top-dose-only effect; inactive means flat fitted curve, though single readings scatter.

assay: Cell Viability - LYMP1-002 - Assay at 24 hr (AID 993); settings: LYMP1-002 lymphoblastoid cells viability; series mostly up to 92.2 µM
Excerpt: NIH Chemical Genomics Center [NCGC]
NIH Molecular Libraries Screening Centers Network [MLSCN]
National Institutes of Environmental Health Sciences [NIEHS]
National Toxicology Program [NTP]
We have developed a 1536-well cell-based assay for quantitative high throughput screening (qHTS) against a number of cell lines to determine in vitro cytotoxicity of small molecules. This particular assay uses a human lymphoblastoid cell line (LYMP1-002) purchased from Coriell Institute for Medical Research.
NCGC Assay Protocol Summary:
The CellTiter-Glo luminescent cell viability assay (Promega) is a homogeneous method to measure the number of viable cells in culture. The end point readout of this assay is based on quantitation of intracellular ATP, an indicator of metabolic activity, using the luciferase reaction. Luciferase catalyzes the oxidation of beetle Luciferin to oxyluciferin and light in the presence of ATP. The luminescent signal is proportional to amount of ATP present.
Using the CellTiter-Glo luminescent cell viability assay, the amount of cellular ATP was measured in the lymphoblastoid cell line with complete culture medium following compound treatment for 24 hours. The assay was performed in opaque white Kalypsys 1536-well plates. In the screen, tetraoctylammonium bromide was used as positive control. Library compounds were measured for their ability to cause acute toxicity in the cell line, as reflected by a decrease in intracellular ATP levels, in a concentration-dependent manner. […] AC50 values were determined from concentration-response data modeled with the standard Hill equation.
qHTS protocol for CellTiter Glo lymphoblastoid cellular assay
[Step] [Parameter] [Value] [Description]
1. Reagent; 5 uL; 2500 lymphoblastoid cells/well
2. Time; 5 hr; 37 C incubation
4. Controls; 23 nL; Tetraoctylammonium bromide 6.4pM to 92 uM
5. Time; 24 hr; 37 C incubation
6. Reagent; 5 uL; CellTiter Glo reagent
7. Time; 30 min; Room Temperature
8. Detection; Luminescence; Viewlux plate reader
Keywords: cell viability, cytotoxicity, lymphoblastoid cell line, luminescence, NTPHTS, NTPHTS_NCGC, NIEHS, DSSTox, MLSMR, MLSCN, NIH Roadmap, qHTS, NCGC

Row | SMILES | Potency
1 | Cc1ccc([N+](=O)[O-])c(N)c1 | inactive
2 | C=CCn1c(=O)n(CC=C)c(=O)n(CC=C)c1=O | inactive
3 | C[C@@H]1CC2(OC3C[C@@]4(C)C5=CC[C@H]6C(C)(C)C(O[C@@H]7OC[C@@H](O)[C@H](O)[C@H]7O)CC[C@@]67C[C@@]57CC[C@]4(C)C31)OC(O)C1(C)OC21 (stereo not given in full) | inactive
4 | CCCCC=O | inactive
5 | CCCCCCO | inactive
6 | ON=C1CCCCC1 | inactive
7 | N#CC1(O)CCCCC1 | inactive
8 | CC(O)CC(C)O (stereo not given) | inactive
9 | c1ccc(Oc2ccccc2)cc1 | inactive
10 | C=CCCCCCCC=C | inactive
11 | CC(=O)OC(C)C | inactive
12 | NC(=O)c1ccccc1[N+](=O)[O-] | inactive
13 | Cc1cc(C)cc([N+](=O)[O-])c1 | inactive
14 | CC1CCCO1 (stereo not given) | inactive
15 | C/C(C=O)=C/c1ccccc1 | inactive
16 | O=Cc1ccc(CO)o1 | inactive
17 | FC(F)(F)c1cccc(Cl)c1 | inactive
18 | CC(=O)c1cc(C)oc1C | inactive
19 | O=P(O)(OCc1ccccc1)OCc1ccccc1 | inactive
20 | Nc1c(Cl)cc(Cl)cc1Cl | inactive

Row | SMILES | Potency
21 | O=C(O)c1ccc(C(=O)O)cc1 | inactive
22 | CCCCC(CC)COCC1CO1 (stereo not given) | inactive
23 | CCCCC(CC)CO (stereo not given) | inactive
24 | Cc1cc(C(=O)O)ccc1[N+](=O)[O-] | inactive
25 | Cc1ccccc1C(N)=O | inactive
26 | C=CC(=O)NC(C)C | inactive
27 | CC(C)=CCC/C(C)=C/C=O | inactive
28 | O=Cc1cccc(Br)c1 | inactive
29 | Cc1ccc(Cl)cc1 | inactive
30 | CC(=O)OC(C)=O | inactive
31 | Cc1ccc(C)c([N+](=O)[O-])c1 | inactive
32 | Nc1cccc(S(=O)(=O)O)c1 | inactive
33 | CC(C)Nc1ccccc1 | inactive
34 | Cc1ccc2cccnc2c1 | inactive
35 | C=Cc1ccccc1C=C | inactive
36 | C1COC1 | inactive
37 | COC(=O)CCC(=O)OC | inactive
38 | CCOc1ccc(NC(C)=O)cc1N | inactive
39 | CCOc1ccccc1N | inactive
40 | c1ccsc1 | inactive
